Sampled rows, rich in hits. Any-hit rate of the full collection: about 27%.
Cav32 inh – inhibitors of human Cav3.2 T-type calcium channel. O95180. Cav3.2-expressing cells, Fluo-4 calcium fluorescence FDSS; active compounds read low. B-score at 10 µM. 100,000 compounds, 4% hits. AID 449739;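 active means single-dose well whose peak fluorescence ratio is a statistical outlier from its plate by either plate-standardised score or position-corrected B-score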
CYP2C19 inh – inhibitors of human CYP2C19; inhibition, % at 5 µM; 96,000 compounds, 21% hits; CYP2C19 Supersomes, luciferin-H EGE luminescence, 30 min; P33261;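 active means CYP2C19 inhibition above a set limit at 5 µM in the primary screen, cut at about 50% in these data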;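 further: plate controls were negative control wells for no effect and 2.5 mM tranylcypromine positive control for full effect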
CYP2C9 inhib – inhibitors of human CYP2C9. 96,000 compounds, 20% hits. AID 777. P11712. CYP2C9 Supersomes, luciferin-H conversion, luminescence. inhibition, % at 5 µM;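 active means blocking of liver enzyme CYP2C9 beyond about 50% at 5 µM, limit read from the data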
CYP2C9 activ – CYP2C9 (human) activation; P11712; recombinant CYP2C9, luciferin-H conversion, luminescence; active compounds read high; factor 1 = untreated enzyme, 0 = blocked; activation factor at 5 µM; 96,000 compounds, 1.4% hits; AID 1024;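 active means activation factor of 2 or more for CYP2C9 at a 5 µM dose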;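 further: 0 = sulfaphenazole-blocked wells and 1 = vehicle-only wells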
CYP2C19 activ – activators of human cytochrome P450 2C19. recombinant CYP2C19, luciferin-H EGE luminescence; active compounds read high; 0 = fully inhibited enzyme, 1 = untreated enzyme. activation factor at 5 µM. 96,000 tested, under 10 active;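 active means activation factor of at least 2 at 5 µM in the primary screen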;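 further: 0 = wells with 2.5 mM tranylcypromine and 1 = vehicle-only wells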
* = called active by the depositor; nt = no result given.

SMILES	Cav32 inh	CYP2C19 inh	CYP2C9 inhib	CYP2C9 activ	CYP2C19 activ
COc1ccc(N2CCN(C(c3cccc(OC)c3OC)c3nnnn3C3CCCC3)CC2)cc1 (stereo not drawn)	-5.4*	80*	73*	0.3	0.2
Cc1ccc(-c2nn(-c3ccccc3)cc2C=C2C(=O)CC(C)(C)CC2=O)cc1	2.2	nt	nt	nt	nt
N#CC1=C(N)OC2=C(C(=O)CCC2)C12CCN(C(=O)OCc1ccccc1)CC2	-0.49	99*	66*	0.3	0
Cc1ccc(CN(CC(=O)N/N=C/c2ccccc2[N+](=O)[O-])S(=O)(=O)c2ccc(C)cc2)cc1	-4*	97*	85*	0.2	0
COc1ccc(/C=N/NC(=O)c2nn(-c3ccc(C)c(C)c3)c(=O)c3ccccc23)cc1	-1	15	64*	0.4	0.9
CC(=O)N1CCc2cc(S(=O)(=O)NCCC(=O)NC3CCN(Cc4ccccc4)CC3)ccc21	-0.14	-2	10	0.9	1
O=C1/C(=C/c2ccc(O)c(O)c2)Oc2cc(O)ccc21	-0.5	nt	nt	nt	nt
CCCC(=O)Nc1ccc2oc(-c3ccncc3)nc2c1	0.63	56*	78*	0.2	0.4
CC1CCCCC1NC(=O)CN(C)S(=O)(=O)c1cccc2nsnc12 (stereo not drawn)	-0.64	48	-33	1.3	0.5
Cc1ccc(CNC(=O)C2CCCN(S(=O)(=O)c3c(C)n[nH]c3C)C2)cc1 (stereo not drawn)	0.049	71*	15	0.8	0.3
CCOc1cc(S(=O)(=O)N2CCCCC2)ccc1Cl	nt	71*	-148	2.5*	0.3
CCOc1ccccc1C1CC(c2ccc(Br)cc2)Nc2nc(N)nn21 (stereo not drawn)	-4.6	64*	23	0.8	0.4
CC(=O)c1ccc(NS(=O)(=O)c2cccc(C)c2)cc1	-0.12	99*	95*	0	0
O=c1c2ccccc2nc2n1CCCCN2	0.28	11	16	0.8	0.9
Clc1ccc2nc(N3CCCCC3)[nH]c2c1	2.1	36	16	0.8	0.6
CC1(C)CNC(=O)c2sc(N3CCOCC3)nc2C1	0.013	-16	-22	1.2	1.2
CCN1CCN(c2c(C(=O)c3ccc(OC)cc3)cnc3ccccc23)CC1	-0.28	nt	nt	nt	nt
CCC(C)(C)n1nnnc1C(c1ccc(C)cc1)N1CCN(Cc2ccc3c(c2)OCO3)CC1 (stereo not drawn)	-4.4*	nt	nt	nt	nt
O=C(O)c1c(F)c(F)cc2ccccc12	0.24	nt	nt	nt	nt
Cc1ccc(CNC(=O)CCc2nc(-c3cccs3)no2)cc1	-5.1*	70*	68*	0.3	0.3
COc1ccc(CN2CCSCC2)cc1O	0.13	48	-4	1	0.5
C=CCn1c(=N)c(C(=O)OC)cc2c(=O)n3cccc(C)c3nc21	nt	1	25	0.7	1
CCn1c(SCC(=O)c2ccc(O)c(O)c2)nnc1-c1ccccc1OC	1.1	67*	-28	1.3	0.3
O=C(Cn1cnc2ccccc2c1=O)NC1CCCc2ccccc21 (stereo not drawn)	0.6	0	4	1	1
O=C(CCc1ccccc1)Nc1c(F)cccc1F	0.52	nt	nt	nt	nt
SMILES	Cav32 inh	CYP2C19 inh	CYP2C9 inhib	CYP2C9 activ	CYP2C19 activ
Cc1cc(N)ccc1-n1c(C)ccc1C	-0.83	53*	36	0.6	0.5
O=C(Cn1c(N2CCN(c3ccccc3)CC2)nc2ccccc21)c1ccccc1	nt	-12	-11	1.1	1.1
O=C(c1ccncc1)N(Cc1ccco1)Cc1cc2ccccc2[nH]c1=O	0.46	99*	93*	0.1	0
CCc1ccccc1NC(=O)CSc1nnc([C@H](CCSC)NC(=O)OC(C)(C)C)o1	-2.7	51*	65*	0.4	0.5
CC(C)C[C@H]1C(=O)N2CCC[C@H]2[C@]2(O)O[C@](NC(=O)C3C=C4c5cccc6[nH]c(Br)c(c56)C[C@H]4N(C)C3)(C(C)C)C(=O)N12 (stereo partly drawn)	-5.6*	nt	nt	nt	nt
CNc1ccccc1C(=O)OCC(=O)c1ccccc1	-1	nt	nt	nt	nt
N#Cc1ccccc1NC(=O)CSc1nccn1CCc1ccccc1	-2.4	59*	-40	1.4	0.4
Cc1cc(C)c(S(=O)(=O)Nc2ccc(OCC(=O)O)cc2)c(C)c1	-0.2	22	38	0.6	0.8
NC(=O)CC(NC(=O)c1ccccc1)c1ccc(NCCc2cccc(F)c2)c([N+](=O)[O-])c1 (stereo not drawn)	0.054	nt	nt	nt	nt
CC(C)C(C)NC(=O)COc1ccc(-c2ccccc2)cc1 (stereo not drawn)	-0.98	18	87*	0.1	0.8
Cc1ccc(C(=O)CSc2nc(C)cc(C)c2C(N)=O)cc1	1.8	77*	60*	0.4	0.2
Cc1cccc(-n2ncc3c(N4CCC(C)CC4)ncnc32)c1	-1	71*	96*	0	0.3
CNC(=O)C1CCC(=O)N1Cc1ccccc1Cl (stereo not drawn)	1.3	-1	-6	1.1	1
COC(=O)c1ccccc1NC(=O)C1CCCN(S(=O)(=O)c2ccccc2)C1 (stereo not drawn)	-0.62	43	33	0.7	0.6
Cc1cc2c(C)nc(Cc3ccccc3)nc2o1	0.9	74*	9	0.9	0.3
CCOC(=O)N1CCC(NC(=O)CNS(=O)(=O)c2ccc(Br)s2)CC1	0.11	5	11	0.9	0.9
Cc1ccc(C(=O)Nc2cc3c(oc2=O)CCCC3=O)cc1	0.76	-1	9	0.9	1
CCCCS/C(=C(/C#N)C(N)=O)c1cc2c([nH]1)CCCC2	-1.3	34	35	0.6	0.7
CCn1c(=O)cc(SCC(=O)NCc2ccc(C)o2)c2ccccc21	-0.68	32	-100	2*	0.7
CC(C)(CNS(=O)(=O)c1ccc(Cl)cc1)N1CCCCC1	-0.026	64*	6	0.9	0.4
COc1ccc(OC)c2[nH]c(=O)c(CCNC(=O)C3CCCCC3)cc12	0.046	31	-144	2.4*	0.7
Cc1sc(NC(=O)CSc2nnc(C(C)C)n2C)c(C#N)c1C	1.2	nt	nt	nt	nt
CCOC(=O)C1(CCC(C)C)CC(CSc2nc3ccccc3[nH]2)OC1=O (stereo not drawn)	-2.3	14	58*	0.4	0.9

Screens as filed in PubChem BioAssay.
